Results on nine molecules are retold here after PubChem BioAssay (NCI).

Structures are written as SMILES. Several values for one entry are separate records, joined by “and”; a condition that tells them apart may be missing. Equal values may be shown once. About 83,000 compounds went through this panel and 20% of them were active in at least one assay; those are over-represented in the sample as a whole.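 Single-concentration screen, 48 h exposure, 96-well plates. Endpoint: percent growth. Below 10 = active.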 Activity calls are given as the source filed them.

Among the test systems are HOP-92 NSCLC; K-562 leukemia; RXF 393 renal; UACC-257 melanoma; SK-MEL-2 melanoma; SN12C renal; TK-10 renal; CAKI-1 renal; A498 renal; RPMI-8226 leukemia; MDA-MB-435 melanoma; HCC-2998 colon; OVCAR-3 ovarian.
Holding throughout (assay): NCI-60 one-dose screen, 48 h (100 = growth as untreated, 0 = no growth, -100 = all killed)
Holding throughout (details): 10 µM

In the case of `N#Cc1c(-n2c(Br)c(Br)c3cc(Br)ccc32)[nH]c2c(Br)cc(Br)cc12`, the growth was -31.4% (active) in the assay on HOP-92 NSCLC; 7.11% (active) with K-562 leukemia; -31.7% (active) with RXF 393 renal; -23.8% (active) in the assay with UACC-257 melanoma; -61.2% (active) with SK-MEL-2 melanoma; 0.622% (active) in the assay with SN12C renal. The growth is -2.55% (active) with TK-10 renal; -3.39% (active) in the assay on CAKI-1 renal; -73% (active) in the assay on A498 renal; -3.21% (active) in the assay on RPMI-8226 leukemia; -0.901% (active) in the assay on MDA-MB-435 melanoma; 2.82% (active) in the assay with HCC-2998 colon.

For the molecule `Cc1ccc(CNc2nc3ccc(OC/C(=C/F)CN)cc3o2)cn1`, the growth is 93.9% (inactive) in the assay with HOP-92 NSCLC; 108% (inactive) in the assay with K-562 leukemia; 69.1% (inactive) with RXF 393 renal; 104% (inactive) in the assay on UACC-257 melanoma; 110% (inactive) in the assay on SK-MEL-2 melanoma; -37.4% (active) in the assay with SN12C renal. For the same molecule, the growth in the assay with TK-10 renal was 71.9% (inactive); in the assay with CAKI-1 renal, 68.3% (inactive); in the assay on A498 renal, 58.4% (inactive); with RPMI-8226 leukemia, 105% (inactive); in the assay on OVCAR-3 ovarian, 109% (inactive); in the assay with MDA-MB-435 melanoma it was 99.6% (inactive). Also, in the assay with HCC-2998 colon, the growth is 111% (inactive).

For `C/C=C/CC(C)C(O)[C@H](NC(=O)[C@@H]1CCCN1C(=O)C(C)(C)NC(=O)CCCCCCCCC)C(=O)N[C@@](C)(CC)C(=O)N[C@@H](CCC(N)=O)C(=O)N[C@H](CCC(N)=O)C(=O)NC(C)(C)C(=O)NC(C)(C)C(=O)N[C@@H](CCC(N)=O)C(=O)N[C@H](CC(C)C)C(=O)N[C@H](CO)CC(C)C` (some centres undefined), the growth in the assay with HOP-92 NSCLC is 7.21% (active) and 76.4% (inactive); in the assay with K-562 leukemia it was -17.8% (active) and 16.5% (inactive); in the assay on RXF 393 renal it was -61.8% (active) and 31.5% (inactive); with UACC-257 melanoma, -66.9% (active) and 3.39% (active); in the assay on SK-MEL-2 melanoma it was 13.2% (inactive) and 89.1% (inactive); in the assay on SN12C renal, 18.6% (inactive) and 12.1% (inactive). For the same molecule, the growth in the assay with TK-10 renal was 59.9% (inactive) and 97.1% (inactive); in the assay on CAKI-1 renal it was 13.1% (inactive) and 44.1% (inactive); in the assay on A498 renal it was -40.8% (active) and 38.8% (inactive); in the assay on RPMI-8226 leukemia it was 7.09% (active) and 29.1% (inactive); with OVCAR-3 ovarian it was 76.2% (inactive); in the assay with MDA-MB-435 melanoma, -84.2% (active) and -6.26% (active). In the assay with HCC-2998 colon, the growth is -12% (active) and 13.2% (inactive).

For `CC1=C2C(=O)[C@](C)(CO)C=C2C(=O)[C@](C)(O)C12CC2`, the growth in the assay with HOP-92 NSCLC is -6.97% (active); in the assay on K-562 leukemia, 16.5% (inactive); with RXF 393 renal it was -82.9% (active); in the assay on UACC-257 melanoma it was 25.3% (inactive); with SK-MEL-2 melanoma, -35.6% (active); in the assay with SN12C renal, 40.2% (inactive). Moreover, the growth with TK-10 renal was -6.25% (active); in the assay on CAKI-1 renal it was 45.8% (inactive); in the assay with A498 renal it was -35.9% (active); with OVCAR-3 ovarian it was 4.36% (active); with HCC-2998 colon it was -2.5% (active).

As for `CC1=C2C(=C[C@@](C)(COS(C)(=O)=O)[C@@H]2O)C(=O)[C@](C)(O)C12CC2`, the growth with HOP-92 NSCLC was -15.5% (active); in the assay on K-562 leukemia, 3.56% (active); with RXF 393 renal, -78.1% (active); in the assay on UACC-257 melanoma it was 0.386% (active); with SK-MEL-2 melanoma, -39.5% (active); in the assay on SN12C renal it was 13.8% (inactive). Moreover, the growth in the assay with TK-10 renal was 5.33% (active); in the assay with CAKI-1 renal, -31.5% (active); in the assay with A498 renal, -61% (active); in the assay on OVCAR-3 ovarian, 7.64% (active); in the assay with HCC-2998 colon, -25.7% (active).

As to `C/C=C/CC(C)C(O)[C@H](NC(=O)[C@@H]1CCCN1C(=O)C(C)(C)NC(=O)CCCCCCC)C(=O)N[C@@](C)(CC)C(=O)N[C@@H](CCC(N)=O)C(=O)N[C@H](CCC(N)=O)C(=O)NC(C)(C)C(=O)NC(C)(C)C(=O)N[C@@H](CCC(N)=O)C(=O)N[C@H](CC(C)C)C(=O)N[C@H](CO)CC(C)C` (some centres undefined), the growth with HOP-92 NSCLC is 106% (inactive) and 29.4% (inactive); with K-562 leukemia, 101% (inactive) and 6.14% (active); in the assay on RXF 393 renal, 112% (inactive) and -10.7% (active); with UACC-257 melanoma, 106% (inactive) and -33.7% (active); in the assay on SK-MEL-2 melanoma, 115% (inactive) and 34% (inactive); in the assay on SN12C renal, 102% (inactive) and 9.5% (active). For the same molecule, the growth in the assay with TK-10 renal is 115% (inactive) and 28.2% (inactive); in the assay on CAKI-1 renal it was 101% (inactive) and 28.5% (inactive); in the assay with A498 renal, -7.1% (active); in the assay with RPMI-8226 leukemia it was 105% (inactive) and -9.85% (active); in the assay on OVCAR-3 ovarian it was 113% (inactive) and 23.8% (inactive); in the assay with MDA-MB-435 melanoma it was 104% (inactive) and -47.4% (active). Further, the growth in the assay with HCC-2998 colon is 114% (inactive) and 24% (inactive).

In the case of `CC1=C(CN(O)C(N)=O)C2=C(C)C3(CC3)[C@@](C)(O)C(=O)C2=C1`, the growth in the assay with HOP-92 NSCLC was -21.1% (active); in the assay on K-562 leukemia, 95.4% (inactive); in the assay on RXF 393 renal it was -78.9% (active); with UACC-257 melanoma, -14.7% (active); in the assay on SK-MEL-2 melanoma, -47.8% (active); in the assay with SN12C renal it was 15.4% (inactive). For the same molecule, the growth was -15% (active) with TK-10 renal; -3.78% (active) in the assay on CAKI-1 renal; -82% (active) in the assay on A498 renal; 91.5% (inactive) in the assay on RPMI-8226 leukemia; -26.9% (active) in the assay on OVCAR-3 ovarian; -20.2% (active) with MDA-MB-435 melanoma. Moreover, the growth in the assay on HCC-2998 colon is -53.2% (active).

With `C=C1[C@@H](C)C2[C@H](Cc3ccccc3)NC(=O)[C@]23[C@H](OC(C)=O)/C=C/[C@@](C)(O)C(=O)[C@@H](C)C/C=C/[C@H]3[C@@H]1O` (some centres undefined), the growth in the assay with HOP-92 NSCLC is -37.8% (active); with K-562 leukemia it was 76.1% (inactive); with RXF 393 renal, -1.19% (active); with SK-MEL-2 melanoma, 81.5% (inactive); in the assay with SN12C renal, 79% (inactive); in the assay with TK-10 renal, 26.4% (inactive). Further, the growth in the assay with A498 renal was -18.8% (active); in the assay on RPMI-8226 leukemia, 19.8% (inactive); in the assay with OVCAR-3 ovarian it was 81.2% (inactive); in the assay with MDA-MB-435 melanoma, 64.1% (inactive); in the assay on HCC-2998 colon, 78.5% (inactive).

In the case of `NC1CCc2cc(O)c(O)cc2C1` (centres undefined), the growth was 1.68% (active) in the assay with K-562 leukemia; 81.9% (inactive) in the assay with RXF 393 renal; 103% (inactive) in the assay on UACC-257 melanoma; 97.7% (inactive) in the assay with SK-MEL-2 melanoma; 90.5% (inactive) in the assay with SN12C renal; 94.6% (inactive) in the assay with TK-10 renal. Further, the growth was 94.1% (inactive) in the assay with CAKI-1 renal; 71.9% (inactive) in the assay with A498 renal; 17.2% (inactive) in the assay on RPMI-8226 leukemia; 101% (inactive) in the assay on OVCAR-3 ovarian; 81.4% (inactive) with MDA-MB-435 melanoma; 46.2% (inactive) with HCC-2998 colon.
